The list is not random: actives were taken first. Their share in the collection is about 1.8%.
EBV gp42 block: Epstein-Barr virus gp42 inhibitors, primary screen, biochemical, uHTS, fluorescence polarization; Glycoprotein 42 (Epstein-Barr virus (strain AG876)), Q1HVG2; Fluorescence polarization binding assay, mP read-out; inhibition, % (tested at 21.74 µM); hit rate 0.42% among 220,000; in the data active = inhibition above about 50%
MEX-5 binding: MEX-5 zinc finger RNA-binding disruptors – biochemical, C. elegans, fluorescence polarization, MLPCN library, primary screen. Zinc finger protein mex-5 (Caenorhabditis elegans), Q9XUB2. MEX-5/FITC-TCR2 RNA binding; stronger effect = lower value. activity score (negative = inhibition of binding), % at 10 µM. hit rate 0.38% among 300,000;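 active = inhibition past about -25% in most replicates, and total fluorescence under double the plate's negative control median, limit read from the data; inconclusive = replicates evenly split on the limit, or fluorescence at least double controls; inactive = too little inhibition in most replicates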
Target sequence (Q9XUB2 whole entry, looked up): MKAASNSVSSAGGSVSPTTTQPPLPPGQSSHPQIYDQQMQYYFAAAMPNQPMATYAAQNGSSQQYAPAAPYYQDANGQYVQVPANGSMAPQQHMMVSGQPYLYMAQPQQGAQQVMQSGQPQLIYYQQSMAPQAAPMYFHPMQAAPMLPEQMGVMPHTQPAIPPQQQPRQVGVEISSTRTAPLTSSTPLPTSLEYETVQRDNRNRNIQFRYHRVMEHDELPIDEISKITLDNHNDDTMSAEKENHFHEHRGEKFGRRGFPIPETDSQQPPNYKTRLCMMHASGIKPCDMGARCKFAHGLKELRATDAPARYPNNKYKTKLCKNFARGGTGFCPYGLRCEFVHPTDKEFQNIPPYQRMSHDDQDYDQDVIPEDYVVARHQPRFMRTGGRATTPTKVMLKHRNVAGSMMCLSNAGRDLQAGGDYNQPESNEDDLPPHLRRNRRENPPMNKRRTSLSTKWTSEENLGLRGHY
MLLE-PAM2 inh: inhibitors of PABP1 MLLE–PAM2 peptide binding, primary screen, biochemical, fluorescence polarization, FITC-PAM2, GST-MLLE. Polyadenylate-binding protein 1 (Homo sapiens), P11940. inhibition, % at 20 µM. hit rate 0.36% among 360,000. AID 588489, 2011; in the data active = inhibition above about 35%, passing the limit was not always enough
eIF4H FP inh: human eIF4H binding inhibitors, primary screen, translation initiation inhibitor project, biochemical, uHTS, fluorescence polarization; eIF4H fluorescence polarization binding assay; inhibition, % at 35 µM; hit rate 0.94% among 290,000;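 note: calls also rest on retests at 20 µM and on dose response follow-up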
PABP FP inh: PABP poly(A) RNA binding inhibitors, primary screen, biochemical, fluorescence polarization, uHTS | Polyadenylate-binding protein 1 (Homo sapiens), P11940 | calls only at 35 µM | hit rate 1% among 290,000 | AID 2014, 2009;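 note: calls also rest on retests at 20 µM and on dose response follow-up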
Hits are given with their value; - = inactive; ? = inconclusive; . = not tested or not shown; + = active, no number; ! = not confirmed by another sample. Unless noted, the rule behind the calls is not given here.

SMILES | EBV gp42 block | MEX-5 binding | MLLE-PAM2 inh | eIF4H FP inh | PABP FP inh
O=C(NC(=S)Nc1cccnc1)c1cccc(Cl)c1 | . | . | 43 | . | .
COc1ccc(-n2nnnc2C(c2ccccc2)N2CCN(C/C=C/c3ccccc3)CC2)cc1 (stereo not drawn) | . | . | - | . | .
CN(C(=O)COC(=O)c1ccc2c(c1)NC(=O)CS2)C1CCS(=O)(=O)C1 (stereo not drawn) | - | - | - | - | -
COc1ccc(-c2csc(NC(=O)CSc3nc(C)cs3)n2)cc1 | - | - | - | . | .
c1ccc(Cc2nnc3sc(-c4cccnc4)nn23)cc1 | - | - | - | - | -
CCCC(=Nc1ccccc1)C1=C(O)C(C(=O)OC)C(C)(C)CC1=O (stereo not drawn) | - | - | - | - | -
CC1=CC(=O)C=CC1=Nc1ccc(N(C)C)cc1 | . | . | 51 | . | .
COc1cccc(/C=C2\SC(=O)N(CC(=O)NC3C=CS(=O)(=O)C3)C2=O)c1 (stereo not drawn) | . | - | 41 | - | -
CCCCNC(=O)c1cccnc1SCC(=O)Nc1ccccc1OC | - | - | - | - | -
CCOc1ccc(Cn2c3ccc(OC)cc3c3nc4ccccc4nc32)cc1 | 123 | . | - | - | -
COc1ccc(-c2nc(C)ncc2-c2csc(C)n2)c(O)c1 | - | - | - | 73.0 | +
COc1ccc(S(=O)(=O)NC(=O)C2(C)CCN2C(=O)Cc2ccccc2Cl)cc1 (stereo not drawn) | . | . | - | . | .
CC(=O)c1ccc(NC(=S)Nc2ccc3[nH]c(=O)[nH]c3c2)cc1 | - | - | - | - | -
CC(C)(C)c1cc[n+](-c2[nH]c(=O)sc2/C=N/NC([S-])=Nc2ccccc2)cc1 | 117 | ? | - | ? | ?
Cc1ccccc1NS(=O)(=O)c1ccc(C(=O)NCc2ccccc2CN2CCCC2)cc1 | . | . | - | . | .
COc1ccc(NC(C)=O)cc1S(=O)(=O)NCc1ccc2c(c1)OCO2 | . | . | - | . | .
CCOC(=O)C1(C)CCCN1C(=O)c1ccc(C(F)(F)F)nc1C (stereo not drawn) | . | . | - | . | .
O=C(N=Nc1c(O)[nH]c2ccccc12)Nc1ccccc1 | . | . | - | . | .
CCOC(=O)c1c(NC(=O)c2ccccc2)sc2c1CCc1ccccc1-2 | - | - | 43 | - | -
CCOC(=O)CSC1=C(C#N)C(=O)NC(c2ccc(OC)c(OC)c2)S1 (stereo not drawn) | - | - | 48 | - | -
O=C(NC(c1ccccc1)c1cnccn1)C1CCN(CCOc2ccc(Cl)cc2Cl)CC1 (stereo not drawn) | . | . | - | . | .
Cc1c(C(=O)OCC(C)C)[nH]c2c1C(=O)CC(c1ccco1)C2 (stereo not drawn) | - | - | - | - | -
CCN(CC)S(=O)(=O)c1ccc(N2CCOCC2)c(NC(=O)CC(C)(C)C)c1 | - | - | - | - | -
CC(=O)N1CCc2cc(S(=O)(=O)C(C)CC(=O)NCc3ccco3)ccc21 (stereo not drawn) | . | . | - | . | .
Cc1ccc(Cn2c([N+](=O)[O-])cnc2C)cc1 | - | - | - | - | -
SMILES | EBV gp42 block | MEX-5 binding | MLLE-PAM2 inh | eIF4H FP inh | PABP FP inh
O=C(O)c1ccc2c(c1)C(=O)N(CCc1ccccc1)C2=O | . | - | - | - | -
COc1ccc(N=C2S/C(=C\c3ccc(OC(C)C(=O)O)c(OC)c3)C(=O)N2CCc2c[nH]c3ccccc23)cc1 (stereo not drawn) | - | - | - | ? | +
Cc1ccc(C)c(N2CCN(C(=O)c3cc4ccccn4n3)CC2)c1 | - | -29 | - | - | -
CC1CN=C(NC(=O)c2cccc([N+](=O)[O-])c2)S1 (stereo not drawn) | . | - | 41.5 | - | -
CCS(=O)(=O)CCn1c([N+](=O)[O-])cnc1C | - | - | - | - | -
Cc1ccc(S(=O)(=O)N[C@H](C(=O)Oc2ccc3c(C(F)(F)F)cc(=O)oc3c2)c2ccccc2)cc1 | - | - | 36 | - | -
Cc1cc(NC(=O)CC#N)n(-c2ccccc2)n1 | - | - | - | 77.5 | -
COc1ccc(Cc2nnc(SC)n2-c2ccc(F)cc2)cc1OC | . | . | - | . | .
CCOc1ccc(S(=O)(=O)Nc2cc(Sc3ncn[nH]3)c3oc(=O)sc3c2)cc1 | - | -34 | . | - | -
N#CC1=C(N)Oc2cc(N)ccc2C1c1ccc(F)cc1 (stereo not drawn) | - | - | - | - | -
Cc1ccc(O)c(C=Nc2ccc3[nH]ncc3c2)c1 | - | - | - | 68.4 | +
N#C/C(=C\c1ccccc1[N+](=O)[O-])C(=O)NC1CCCCC1 | - | - | 54.7 | - | -
CC(=O)Oc1ccc2c(=O)c(Oc3ccccc3)coc2c1OC(C)=O | - | - | - | 98.2 | +
O=C(O)c1ccc2c(c1)C1C=CCC1C(c1cc3c(cc1Br)OCO3)N2 (stereo not drawn) | - | - | - | - | -
CCCCNC(=O)C1(C)CCC(=O)N1C1CCN(Cc2ccccc2)CC1 (stereo not drawn) | . | . | - | . | .
C(=N\N1CCOCC1)/c1cn(-c2ccccc2)nc1-c1ccccc1 | - | - | - | - | -
CC(C)c1ccc(O)c(NC(=S)NC(=O)c2ccc3c(c2)OCO3)c1 | . | - | 47 | - | -
CCOC(=O)c1ccccc1N1C(=O)CSC1=S | - | - | 41 | - | -
COc1ccc(Cl)cc1NC(=O)CN(C(=O)c1ccco1)C1CCCCC1 | - | - | 36 | - | -
CC1=CC(=C(C#N)c2nc3ccccc3s2)C=C(C)N1c1ccc(F)cc1 | 180 | - | - | ? | -
CC(=O)c1ccc(C(=O)Nc2sc3c(c2C(N)=O)CCN(Cc2ccccc2)C3)cc1 | . | -37.4 | - | ? | ?
COC(=O)CC#N | . | . | - | . | .
CCCCNC(=S)N(C)/N=C/c1ccc(OCc2ccc(C(=O)OC)cc2)c(OC)c1 | - | - | - | - | +
Cc1[nH]c2ccccc2c1N=Nc1ccccc1C(=O)O | - | - | - | - | +
COc1cccc(/C=C2\SC(=S)N(CCCC(=O)Nc3cc(C)on3)C2=O)c1 | . | - | - | ? | +
SMILES | EBV gp42 block | MEX-5 binding | MLLE-PAM2 inh | eIF4H FP inh | PABP FP inh
O=c1c2c(nc3cc(-c4ccc(Cl)cc4)[nH]n13)CCS2 | - | - | - | ? | +
Cc1noc(/C=C/c2cccnc2)c1[N+](=O)[O-] | . | - | - | - | -
CC1(C(=O)NNC(=O)c2ccc(=O)oc2)CC1Br (stereo not drawn) | - | - | - | - | +
COC(=O)[C@@H](NC(=O)Nc1ccc(C(C)=O)cc1)C(C)C | - | - | - | 56.9 | -
O=C(Nc1ccc2c(c1)[C@@H]1C[C@@H](CC(=O)N3CCOCC3)O[C@@H](CO)[C@@H]1O2)NC1CCCC1 | . | . | - | . | .
O=C(CSc1ccccn1)Nc1ccccc1F | - | - | - | - | -
Cc1cc(-c2n[nH]c(=S)n2-c2ccccc2C)cs1 | - | - | - | + | -
CCc1c(C)nc2cc(-c3ccc(Cl)cc3)[nH]n2c1=O | . | - | - | - | -
Cn1cccc1/C=C1\SC(=S)N(NC(=O)c2ccccc2O)C1=O | - | - | - | 82 | +

Compound activity deposited in PubChem by several laboratories.
